Reference: PubChem BioAssay (Tox21)
Values without a mark were called inactive. Entries that show only a call come without a potency. Active and inactive are the calls of the source. Unless noted, calls come from the whole dose curve; as a rule, active = well fitted curve in the direction sought with a large enough effect in the repeat runs; inconclusive = weak or mixed curves; inactive = no such curve, though single readings can be large; an effect the other way counts as inactive or inconclusive.

Tests used:
[1] = qHTS assay for small molecules that induce genotoxicity in human embryonic kidney cells expressing luciferase-tagged ATAD5 - cell viability (AID 651634; calls by dose curve; note: nearly all actives have a fitted effect of over 25% in size)
Method in brief: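 Here HEK293T cells with the ATAD5 luciferase reporter are incubated with test compounds for 15.5 hr, and cytotoxicity is then gauged by measuring protease activity in live cells using fluorescence.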

[2] = qHTS assay for small molecule disruptors of the mitochondrial membrane potential - cell viability (AID 720634; calls by dose curve;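 note: human HepG2 liver cancer cells; nearly all actives have a fitted effect of over 20% in size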)
Method in brief: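 Viability of HepG2 cells is scored from ATP content by luminescence; cells are exposed to compound for 1 hr at 37 C and 5% CO2, then dosed with m-MPI dye before the CellTiter-Glo reagent.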

[3] = qHTS assay to test for compound auto fluorescence at 590 nm (red) in HepG2 cells (AID 720674)
Method in brief: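 HepG2 cells, 2,000 per well in MEM with 10% FBS, attached overnight at 37 C, then got 23 nL compound or DMSO. After 1 hr at 37 C, 5% CO2, red fluorescence was read at 540/590 nm against Rose Bengal sodium as reference.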

[4] = qHTS assay to test for compound auto fluorescence at 535 nm (green) in HepG2 cells (AID 720675)
[5] = qHTS assay to test for compound auto fluorescence at 460 nm (blue) in HEK293 cells (AID 720678)
Method in brief: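 HEK293, 2,000 cells/well, 10% dialyzed FBS; attach 4-5 hr 37C; pin compound or DMSO; o/n 37C/5% CO2; fluorescence 405/460 nm; triamterene-equivalent units.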

[6] = qHTS assay to test for compound auto fluorescence at 590 nm (red) in HEK293 cells (AID 720679)
Method in brief: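 Intensity at 540nm excitation and 590nm emission is reported as Rose Bengal sodium-equivalent autofluorescence. Measurements followed overnight exposure (37C, 5% CO2) of HEK293 cells, 2,000 per well, to 23 nL compound.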

[7] = qHTS assay to test for compound auto fluorescence at 535 nm (green) in HEK293 cells (AID 720680)
[8] = qHTS assay to test for compound auto fluorescence at 460 nm (blue) in HEK293 cell free culture (AID 720681)
Method in brief: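 Compounds were added to cell-free DMEM with 10% FBS and fluorescence read directly. The blue channel used 405 nm excitation and 460 nm emission, with triamterene as the reference fluorophore.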

[9] = qHTS assay to test for compound auto fluorescence at 535 nm (green) in HEK293 cell free culture (AID 720682)
Method in brief: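 DMEM + 10% FBS, cell-free; cpd or DMSO pinned in; Ex485/Em535 read; output as fluorescein-equivalent signal.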

[10] = qHTS assay to test for compound auto fluorescence at 590 nm (red) in HEK293 cell free culture (AID 720683)
Method in brief: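 Cell-free wells of DMEM with 10% FBS received compound, and intrinsic fluorescence was read at excitation/emission 540/590 nm. Values expressed as equivalence to Rose Bengal sodium.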

[11] = qHTS assay to test for compound auto fluorescence at 590 nm (red) in HepG2 cell free culture (AID 720684)
Method in brief: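 Auto fluorescence equivalency versus Rose Bengal sodium, red channel Ex/Em 540/590 nm; compounds in cell-free MEM/10% FBS; DMSO vehicle control.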

[12] = qHTS assay to test for compound auto fluorescence at 460 nm (blue) in HepG2 cell free culture (AID 720685)
Method in brief: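 Cell-free plates of MEM plus 10% FBS received 23 nL compound or DMSO vehicle; blue-channel (405/460 nm) intensity scored against triamterene as reference fluorophore.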

[13] = qHTS assay to test for compound auto fluorescence at 535 nm (green) in HepG2 cell free culture (AID 720686)
[14] = qHTS assay to test for compound auto fluorescence at 460 nm (blue) in HepG2 cells (AID 720687)
Method in brief: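 HepG2 cells in MEM with 10% FBS, attached overnight at 37 C, were exposed to compound or DMSO for 1 hr at 37 C, 5% CO2. Blue fluorescence was read at 405/460 nm, with triamterene as reference fluorophore.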

[15] = qHTS assay for small molecule agonists of the p53 signaling pathway - cell viability (AID 651633; calls by dose curve; note: nearly all actives have a fitted effect of over 30% in size; note: potency is the fitted concentration of half-maximal effect;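 for activity change, negative = cytotoxicity: p53RE-bla HCT reporter cells with a stable beta-lactamase p53 reporter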)
Method in brief: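 p53RE-bla cells were treated with compound for 16 hours at 37 C. Cytotoxicity was then measured as CellTiter-Glo luminescence after 30 min at room temperature.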

[16] = qHTS assay for small molecule disruptors of the mitochondrial membrane potential (AID 720635); note: potency is the fitted concentration of half-maximal effect
Method in brief: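 HepG2 cells exposed to compound 1 hr at 37C, then Mito-MPS dye 30 min. Ratio read of aggregate (540/590 nm) versus monomer (490/535 nm) fluorescence.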

[17] = qHTS assay for small molecules that induce genotoxicity in human embryonic kidney cells expressing luciferase-tagged ATAD5 (AID 651632); note: nearly all actives have a fitted effect of over 15% in size
Method in brief: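 DMSO vehicle served as the control. HEK293T reporter cells, 16 hr at 37C, then 30 min Amplite at room temperature; ATAD5 induction is measured as luciferase activity.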

[18] = biological target: Glucocorticoid receptor (Homo sapiens) (UniProt P04150); assay: qHTS assay to identify small molecule agonists of the glucocorticoid receptor (GR) signaling pathway (AID 720691; active = well fitted activation curve with a large enough effect in the signal ratio in the repeat runs, not every such curve was filed as active; inconclusive = weak or mixed curves, or effect the other way; inactive = no such curve, though single readings can be large or run the other way; the % refers to the signal ratio; note: potency is the fitted concentration of half-maximal effect); settings: GR-bla HeLa, beta-lactamase reporter ratio, 18 h; activation: at 62.4 µM (top of the series) unless noted
Chain of Glucocorticoid receptor (Homo sapiens) (P04150 whole entry, looked up): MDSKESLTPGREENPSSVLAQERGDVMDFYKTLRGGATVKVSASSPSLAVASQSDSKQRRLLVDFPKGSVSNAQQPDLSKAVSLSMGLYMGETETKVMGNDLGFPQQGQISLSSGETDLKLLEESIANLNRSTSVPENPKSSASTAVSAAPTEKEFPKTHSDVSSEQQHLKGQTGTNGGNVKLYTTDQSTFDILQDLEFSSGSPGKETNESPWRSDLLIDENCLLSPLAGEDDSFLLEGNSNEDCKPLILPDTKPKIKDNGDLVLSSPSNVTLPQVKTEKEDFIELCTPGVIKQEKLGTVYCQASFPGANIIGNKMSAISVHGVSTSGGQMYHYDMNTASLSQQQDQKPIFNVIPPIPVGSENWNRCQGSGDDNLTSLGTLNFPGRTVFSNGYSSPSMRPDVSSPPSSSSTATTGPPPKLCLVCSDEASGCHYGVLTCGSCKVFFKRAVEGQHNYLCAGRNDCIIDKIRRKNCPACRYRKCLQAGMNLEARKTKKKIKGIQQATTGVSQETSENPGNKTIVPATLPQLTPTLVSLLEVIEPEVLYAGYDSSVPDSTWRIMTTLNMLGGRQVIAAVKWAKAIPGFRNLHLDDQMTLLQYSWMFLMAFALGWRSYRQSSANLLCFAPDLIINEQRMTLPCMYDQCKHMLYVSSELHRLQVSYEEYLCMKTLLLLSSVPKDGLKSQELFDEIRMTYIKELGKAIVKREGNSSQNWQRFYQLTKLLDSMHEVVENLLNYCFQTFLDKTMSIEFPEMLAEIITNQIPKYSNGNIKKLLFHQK
Method in brief: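 Compounds in DMSO, alongside positive controls, were added to GR-bla HeLa reporter cells and incubated 18 h at 37 C; GRE-driven beta-lactamase was detected by fluorescence after 2 h with FRET substrate at room temperature.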

[19] = biological target: Glucocorticoid receptor (Homo sapiens) (UniProt P04150); assay: qHTS assay to identify small molecule antagonists of the glucocorticoid receptor (GR) signaling pathway (AID 720692; active = well fitted inhibition curve with a large enough effect in the signal ratio in the repeat runs, not every such curve was filed as active; inconclusive = weak or mixed curves, or effect the other way; inactive = no such curve, though single readings can be large or run the other way; the % refers to the signal ratio)
Method in brief: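 In a 1536-well cell format, compounds were added 4 h after seeding GR-bla HeLa cells, together with dexamethasone at 5 nM final; reporter activity was measured by FRET-substrate fluorescence following 18 h at 37 C.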

CN(C)c1ccc(/C=C/c2ccc([N+](=O)[O-])cc2)cc1
activity, negative = cytotoxicity [1]: 49.6% [at 8.08 µM]
activity change, negative = cytotoxicity [2]: -8.24% [at 8.08 µM]
fluorescence, relative to Rose Bengal [3]: 0% [at 3.72 µM]
fluorescence, % of fluorescein control [4]: -0.0437% [at 3.72 µM]
fluorescence, % of triamterene [5]: 0.0267% [at 3.72 µM]
fluorescence, % of fluorescent control [6]: 0.111% [at 3.72 µM]
fluorescence, % of fluorescein [7]: 0.0174% [at 3.72 µM]
fluorescence, % of fluorescent control [8]: -0.202% [at 3.72 µM]
activity change [9]: -0.151% [at 3.72 µM]
fluorescence, % of fluorescent control [10]: -0.187% [at 3.72 µM]
fluorescence, % of Rose Bengal [11]: -0.037% [at 3.72 µM]
fluorescence, % of fluorescent control [12]: -0.0827% [at 3.72 µM]
fluorescence, % of fluorescein control [13]: -0.0291% [at 3.72 µM]

O=C(CS)Nc1ccccc1
Potency [2]: inactive
Potency [3]: inactive
Potency [4]: inactive
outcome [5]: inactive
Potency [6]: inactive
outcome [8]: inactive
outcome [9]: inactive
Potency [10]: inactive
Potency [11]: inactive
outcome [12]: inactive
Potency [13]: inactive
outcome [14]: inactive

Cc1cccc(Nc2ccccc2)c1
Potency [15]: inactive
Potency [1]: inactive
Potency [2]: inactive
Potency [16]: 43.3 µM (active)
Potency [3]: inactive
Potency [4]: inactive
outcome [5]: inactive
Potency [6]: inactive
outcome [7]: inactive
outcome [8]: inactive
outcome [9]: inactive
Potency [10]: inactive
Potency [11]: inactive
outcome [12]: inactive
Potency [13]: inactive
outcome [14]: inactive

CCc1c(C(=O)NN2CCCCC2)nn(-c2ccc(Cl)cc2Cl)c1-c1ccc(Br)cc1
Potency [15]: 13.7 µM (active)
Potency [1]: inactive
Potency [2]: inactive
Potency [16]: 24.3 µM (active)
Potency [3]: inactive
Potency [4]: inactive
outcome [5]: inactive
Potency [6]: inactive
outcome [7]: inactive
outcome [8]: inactive
Potency [10]: inactive
Potency [11]: inactive
outcome [12]: inactive
Potency [13]: inactive

CCCCO
Potency [15]: inactive
Potency [1]: inactive
Potency [2]: inactive
Potency [3]: inactive
Potency [4]: inactive
outcome [5]: inactive
Potency [6]: inactive
outcome [7]: inactive
outcome [8]: inactive
outcome [9]: inactive
Potency [11]: inactive
outcome [12]: inactive
Potency [13]: inactive
outcome [14]: inactive

C#Cc1cccc(Nc2ncnc3cc(OCCOC)c(OCCOC)cc23)c1
Potency [17]: inactive
Potency [2]: inactive
Potency [3]: inactive
Potency [4]: inactive
outcome [5]: inactive
Potency [6]: inactive
outcome [7]: inactive
outcome [8]: inactive
Potency [10]: inactive
Potency [11]: inactive
outcome [12]: inactive
Potency [13]: inactive
outcome [14]: inactive
Potency [18]: 26.8 µM [inconclusive] (active)

COc1cc(Cl)c(OC)cc1N
Potency [1]: inactive
Potency [2]: inactive
Potency [3]: inactive
Potency [4]: inactive
outcome [5]: inactive
Potency [6]: inactive
outcome [7]: inactive
outcome [8]: inactive
outcome [9]: inactive
Potency [10]: inactive
Potency [11]: inactive
outcome [12]: inactive
Potency [13]: inactive
outcome [14]: inactive
Potency [18]: inactive
Potency [19]: inactive

C=CCOc1ccccc1OCC(O)CNC(C)C (stereo not drawn)
Potency [1]: inactive
Potency [2]: inactive
fluorescence, relative to Rose Bengal [3]: -0.0179% [at 18.6 µM]
fluorescence, % of fluorescein control [4]: 0.095% [at 18.6 µM]
fluorescence, % of triamterene [5]: 0.0129% [at 18.6 µM]
fluorescence, % of fluorescent control [6]: 0.157% [at 18.6 µM]
fluorescence, % of fluorescein [7]: -0.0095% [at 18.6 µM]
fluorescence, % of fluorescent control [8]: 0.179% [at 18.6 µM]
activity change [9]: -0.0456% [at 18.6 µM]
fluorescence, % of fluorescent control [10]: 0.179% [at 18.6 µM]
fluorescence, % of Rose Bengal [11]: 0.264% [at 18.6 µM]
fluorescence, % of fluorescent control [12]: -0.0059% [at 18.6 µM]
fluorescence, % of fluorescein control [13]: 0.0052% [at 18.6 µM]
fluorescence, % of fluorescent control [14]: -0.0332% [at 18.6 µM]

CCCCCCCCCCCCCCCCCCOS(=O)(=O)O
Potency [1]: inactive
Potency [2]: inactive
Potency [3]: inactive
Potency [4]: inactive
outcome [5]: inactive
Potency [6]: inactive
outcome [7]: inactive
outcome [8]: inactive
outcome [9]: inactive
Potency [10]: inactive
Potency [11]: inactive
outcome [12]: inactive
Potency [13]: inactive
outcome [14]: inactive
Potency [18]: inactive

Nc1cccc([N+](=O)[O-])c1
Potency [15]: inactive
Potency [1]: inactive
Potency [2]: inactive
Potency [3]: inactive
Potency [4]: inactive
outcome [5]: inactive
Potency [6]: inactive
outcome [7]: inactive
outcome [8]: inactive
outcome [9]: inactive
Potency [10]: inactive
Potency [11]: inactive
outcome [12]: inactive
Potency [13]: inactive
outcome [14]: inactive
Potency [18]: inactive

CCOCC(O)COc1ccc(NC(=O)CC[S+](C)C)cc1 (stereo not drawn)
Potency [1]: inactive
Potency [2]: inactive
Potency [3]: inactive
Potency [4]: inactive
outcome [5]: inactive
outcome [7]: inactive
outcome [8]: inactive
outcome [9]: inactive
Potency [10]: inactive
Potency [11]: inactive
outcome [12]: inactive
Potency [13]: inactive
outcome [14]: inactive
Potency [18]: inactive
